Over roughly 33,000 sequences, “E-score (-0.5 to 0.5)” has its median near -0.015; the highest 2% begin near 0.3. The full list was thinned out, with the highest values kept by preference.
target: T1, Abf1 (UniProt P14164); test: PBM E-score (8-mer binding enrichment) (E-score (-0.5 to 0.5)); higher = stronger / more preferred TF binding; settings: protein concentration: 200 nM; construct: GST-full length
T1 sequence: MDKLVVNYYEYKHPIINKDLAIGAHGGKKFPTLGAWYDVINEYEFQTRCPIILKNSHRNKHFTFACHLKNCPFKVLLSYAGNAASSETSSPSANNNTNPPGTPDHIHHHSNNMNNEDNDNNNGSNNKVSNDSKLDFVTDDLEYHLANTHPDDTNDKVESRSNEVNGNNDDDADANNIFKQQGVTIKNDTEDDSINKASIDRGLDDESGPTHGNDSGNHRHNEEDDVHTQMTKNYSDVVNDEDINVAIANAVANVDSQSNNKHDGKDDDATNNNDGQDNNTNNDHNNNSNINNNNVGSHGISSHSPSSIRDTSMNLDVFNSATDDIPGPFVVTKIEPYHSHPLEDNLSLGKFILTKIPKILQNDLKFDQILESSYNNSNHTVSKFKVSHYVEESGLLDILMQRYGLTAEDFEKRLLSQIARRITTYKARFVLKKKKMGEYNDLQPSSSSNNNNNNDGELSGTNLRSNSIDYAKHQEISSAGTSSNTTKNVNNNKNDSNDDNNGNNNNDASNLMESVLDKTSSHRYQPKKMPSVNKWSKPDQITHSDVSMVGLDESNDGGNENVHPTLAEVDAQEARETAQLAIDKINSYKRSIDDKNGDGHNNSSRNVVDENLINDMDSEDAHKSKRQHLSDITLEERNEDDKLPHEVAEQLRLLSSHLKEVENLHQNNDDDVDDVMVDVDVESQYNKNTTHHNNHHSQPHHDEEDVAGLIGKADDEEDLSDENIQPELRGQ
Procedure: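 Universal 'all 10-mer' protein binding microarrays (Agilent AMADID 015681) probed with GST-tagged S. cerevisiae TFs (full-length or DBD) made by in vitro transcription/translation (PURExpress), about 100-200 nM. Bound TF was detected with fluorescent anti-GST. Each ungapped 8-mer (which stands for itself and its reverse complement) is scored by the PBM enrichment score (E-score), a modified Wilcoxon-Mann-Whitney statistic from -0.5 to +0.5, computed with the Universal PBM Analysis Suite. Scale: above 0.35 generally sequence-specific binding.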

Sequence | PBM E-score
GCGTACTA | -0.0501
CTCAATGA | 0.0427
AATATCGT | 0.398
TAGCCGGA | -0.117
CTGTACGC | -0.106
CACTTCGA | 0.223
ACTGGCCG | -0.142
CTAATCAC | 0.251
TCGTTTAA | 0.341
CAGAGTTC | -0.228
AGCACGAA | 0.217
AGTCACTA | 0.315
GATCATGA | 0.227
AGTTGTGC | -0.108
AACGGAAT | 0.15
AAAGAACT | 0.0334
AACGACGC | 0.0599
CACACGAG | 0.107
GTTCGAAC | 0.21
CCGATACG | 0.121
AAAAGATA | 0.182
CATACGGC | 0.346
AATAAATT | 0.313
AATAAGCG | -0.0622
ACACTCAA | 0.123
CGTCACTA | 0.374

Sequence | PBM E-score
GATCGCCA | 0.165
CCTCACTA | 0.159
AAAGGATT | -0.105
CTCGTGCC | -0.0761
CTGACACA | -0.208
ATTCGGTC | 0.0175
TATGACCA | -0.0211
ACTGACAA | 0.129
ACGGCGCC | 0.184
CGTGTCAC | 0.327
TAGAGTGA | 0.248
CCCTTTGA | -0.125
ATATCAAA | 0.0352
CGTAATAG | 0.112
AGTTCGTG | 0.326
CATCCCCG | -0.108
GGTATGAC | -0.0891
CGTTATCA | 0.205
AGTAACGG | 0.0792
AATAGTGC | 0.0751
CGTGTGAA | 0.311
AAAAGGCT | -0.0975
AATCGTCT | 0.269
CATGTACA | -0.0299
CGACGACA | 0.311
CCGTACAG | 0.21

Sequence | PBM E-score
AACGGACG | 0.065
ATGAGAAG | 0.117
CAATACGG | 0.228
AGATCAAG | 0.112
AAACCGGT | -0.0782
CGTACTAA | 0.329
GTGGACAC | -0.0874
ATCGTCGA | 0.289
CCATCGCA | -0.0576
GTCCTCAC | 0.0512
ATCGCCAC | 0.275
TCTACGAA | 0.301
ATTACGTG | 0.176
CGTACAAA | 0.408
GGTACAAA | 0.0902
TCGATCGA | -0.141
CATTTATC | 0.222
GATTCGTA | 0.262
CGTCTTTA | 0.301
CCACGATC | 0.335
ACCGTCAA | 0.143
CCCGCTCG | -0.0943
CTATCATA | 0.143
AATTCTCG | 0.162
GCACGCAC | 0.0219
TCTGATCA | 0.155

Sequence | PBM E-score
ACTAGTGC | 0.104
GTTCTTCA | 0.117
ATCGTTTG | 0.298
CACGAACC | 0.185
CACCGTAA | 0.101
ATCATACG | 0.315
AAGATCCT | 0.0788
CCGTGCAG | 0.192
GTCGTCAA | 0.222
TCATATGA | 0.101
ACTGTCAT | 0.0825
ACCAGTGG | -0.261
AATCGTAT | 0.297
GCACACGA | 0.303
AGTATGCA | 0.111
CTACGACA | 0.263
CCTCGAGA | -0.0603
AGAGTGTG | -0.158
ATAAGTGG | 0.126
ATCATGTA | 0.208
GATGATCA | 0.329
TATCACGA | 0.366
GAGATAAC | 0.138
CTCGCGAC | 0.238
ACGTATAA | 0.304
CCTCACTC | 0.0309

Sequence | PBM E-score
CCGTGATA | 0.283
TATCGTCA | 0.33
AATAAATA | 0.32
CCTGGCGA | -0.127
TACGAATA | 0.25
GATAATAA | 0.24
GGACGATA | 0.268
ACGATAGG | 0.233
CCGCGAGA | -0.0337
ATCGTGCC | 0.276
ACGACCAA | 0.182
AGATGACT | -0.0855
AGATATCG | 0.11
CCAGGATA | 0.126
CTCCCCAC | -0.0818
GTATGTCA | 0.394
CGTGTAAA | 0.314
AGAAGTTG | -0.0778
AAAGTGAG | 0.2
ATAAGTGA | 0.3
GGACGAGA | 0.145
AACGGGGC | -0.0372
CGTCATCA | 0.349
ATCGTGAC | 0.255
AGTGTCAT | 0.21
GATGTCCC | 0.209

Sequence | PBM E-score
AAATACGG | 0.314
CACGACGC | 0.172
GATGGGAC | -0.154
GGTTTTCA | 0.167
ATTCGTAG | 0.191
ACAACGCC | 0.13
AGTCCCCG | -0.265
ACCTAATC | 0.111
AACGATTA | 0.172
CGCACGAG | 0.156
TAGGTCAA | 0.0576
AGCCGGTA | -0.013
CGGACGAG | 0.191
AACCGGTC | -0.154
AAAATCAC | 0.352
TAGACGAA | 0.338
GTTGACAA | 0.16
TACGACGA | 0.329
TGGTACCA | -0.123
CACGCAGC | 0.00826
AGATGACC | 0.132
ATCCCTGA | -0.0627
GATCGACA | 0.013
CACTCGGC | -0.0263
ATGATATC | 0.362
GGGCTATA | -0.0762

Sequence | PBM E-score
TCCCGAAA | 0.0516
AAATCTAG | 0.045
TCGCACAA | 0.167
GACCCTAA | 0.012
AAATATCC | 0.0659
ATATACGA | 0.324
CGTTACAA | 0.195
CCACTACA | -0.0773
CCGTATGC | 0.0398
ACATCACT | 0.415
GTTTATGA | 0.11
ACAGGGGG | -0.357
TGTTCGAA | -0.0208
AGACGATC | 0.113
TCACGACA | 0.257
GAACGATC | 0.298
CGGCCAAC | -0.133
GCGAGAAC | -0.095
AACTAATA | 0.306
ATCACCGC | 0.311
AAGTCACG | 0.268

Reference: the supplement of paper PMC3334620
